Hits are enriched below; roughly 6.9% of the tested compounds scored in any of these assays.
CSC inhib = cancer stem cell viability inhibitors, primary screen, luminescence; cancer stem cell-like cells viability; inhibition, % at 7.5 µM; actives 1.1% (n = 300,000); AID 2717, 2010; in the data active means inhibition above about 75%; tested in HMLE shEcad cells
Mdm2 MdmX PPI = inhibitors of human Mdm2-MdmX association, primary screen, cell-based, luminescence, split luciferase, SaOS-2, uHTS; inhibition, % at 8 µM; SaOS-2 split-luciferase Mdm2/MdmX complementation; Protein Mdm4 (Homo sapiens) + E3 ubiquitin-protein ligase Mdm2 (Homo sapiens), …; actives 3% (n = 330,000); AID 485346, 2010;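 active means inhibition of at least 50% at 8 µM in the primary screen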
Target sequence (O15151 whole entry, looked up): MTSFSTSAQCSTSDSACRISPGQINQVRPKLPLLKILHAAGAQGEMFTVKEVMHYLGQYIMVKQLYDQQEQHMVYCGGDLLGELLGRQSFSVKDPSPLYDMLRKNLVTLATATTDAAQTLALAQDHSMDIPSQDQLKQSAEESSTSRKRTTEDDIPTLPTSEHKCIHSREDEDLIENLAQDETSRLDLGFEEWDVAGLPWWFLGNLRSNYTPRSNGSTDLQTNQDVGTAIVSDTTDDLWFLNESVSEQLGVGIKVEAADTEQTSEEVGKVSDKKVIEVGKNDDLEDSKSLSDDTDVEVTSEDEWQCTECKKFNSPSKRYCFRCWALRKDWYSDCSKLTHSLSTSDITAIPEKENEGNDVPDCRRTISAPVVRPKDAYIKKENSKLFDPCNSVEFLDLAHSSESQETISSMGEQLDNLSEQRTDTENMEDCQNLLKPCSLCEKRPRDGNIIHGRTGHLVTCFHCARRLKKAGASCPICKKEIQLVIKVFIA
Target sequence (Q00987 whole entry, looked up): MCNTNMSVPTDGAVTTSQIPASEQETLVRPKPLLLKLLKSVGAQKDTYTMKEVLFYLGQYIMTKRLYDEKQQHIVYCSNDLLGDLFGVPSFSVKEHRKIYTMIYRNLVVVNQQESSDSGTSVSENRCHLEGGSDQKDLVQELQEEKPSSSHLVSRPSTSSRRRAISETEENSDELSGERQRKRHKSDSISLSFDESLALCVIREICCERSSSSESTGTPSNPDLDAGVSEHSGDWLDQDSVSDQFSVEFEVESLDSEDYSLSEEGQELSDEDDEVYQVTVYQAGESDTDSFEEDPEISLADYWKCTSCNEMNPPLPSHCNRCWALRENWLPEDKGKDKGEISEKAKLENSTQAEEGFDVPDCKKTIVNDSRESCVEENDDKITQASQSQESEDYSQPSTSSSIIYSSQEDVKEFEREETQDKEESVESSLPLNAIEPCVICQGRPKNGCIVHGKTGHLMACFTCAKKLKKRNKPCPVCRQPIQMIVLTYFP
Beta cell apopt = inhibitors of cytokine-induced beta cell apoptosis, primary screen, luminescence | INS-1E cytokine-induced death, ATP luminescence, 48 h; percent of positive-control rescue, neutral wells zero | actives 0.8% (n = 300,000) | AID 435005, 2010 | protection from apoptosis, % (no concentration beside the values);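 active means Every replicate reaches about 75%, or at least half do and their mean reaches it too, limit read from the data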;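 further: higher means more ATP so stronger rescue from cytokine killing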
MPTP block = mitochondrial permeability transition pore inhibitors, primary screen, biochemical, isolated mouse mitochondria, absorbance. AID 602449, 2012. inhibition, % at 10 µM. Ca2+ swelling absorbance, 30 min. actives 1.4% (n = 360,000);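 active means inhibition of 50% or more, scaled per plate between neutral and stimulator controls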
GRIN3A LBD mod = binders of NR3A ligand-binding domain, primary screen, biophysical, differential scanning fluorimetry, uHTS; Glutamate receptor ionotropic, NMDA 3A (GRIN3A) ligand-binding domain; NR3A LBD differential scanning fluorimetry, Tm shift; 0% = protein alone, 100% = glycine-bound protein; Tm shift relative to glycine control, % at 25 µM; actives 2.5% (n = 340,000); AID 1259313, 2017;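 active means melting temperature shift of at least 10% of the positive control shift, at one fixed dose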
SKKanGAS inh = S. pyogenes SKKanGAS growth inhibitors in kanamycin, primary screen, streptokinase expression inhibitor project, SKKanGAS strain, BacTiter-Glo luminescence. 6 h. inhibition, % at 7.5 µM. actives 1.3% (n = 300,000);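 active means mean replicate score, as percent of positive control median, at least 50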;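 further: strain carries kanamycin resistance gene driven by streptokinase promoter and grows in 40 µg/ml kanamycin; loss of luminescence reflects streptokinase promoter inhibition or plain growth inhibition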
Mdm2 MdmX conf = Mdm2-MdmX complex disruptors, retested hits, confirmation, luminescence, single concentration | AID 489028, 2010 | inhibition, % at 8 µM | Mdm2-MdmX binding, luminescent assay | actives 55% (n = 10,000) | shares compounds with Mdm2 MdmX PPI; in the data active means inhibition above about 40%
FLuc counter = full-length luciferase signal inhibition, confirmation, counter-screen for Mdm2/MdmX interaction inhibitor project, cell-based, single concentration, SaOS-2. shares compounds with Mdm2 MdmX PPI. SaOS-2 full-length luciferase counterscreen, luminescence. inhibition, % at 8 µM. actives 77% (n = 6,200);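 active means mean inhibition at 8 µM reaching about 37%, which flags the compound as non-specific, limit read from the data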;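 further: p53-null SaOS-2 cells with luciferase driven by a doxycycline-inducible promoter; compound on cells about two nights before reading with doxycycline added after day one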
Each line names hits and unclear results; the compound was inactive in the other large screens (follow-up assays come after a bar, where shown).

COc1ccc(OC)c(C(=O)/C=C/c2cccnc2)c1	Mdm2 MdmX PPI 68 | Mdm2 MdmX conf inactive | FLuc counter 56
COc1ccc(-c2c3c(nc4sc5c(=O)[nH]c(C)nc5c24)CCC3)cc1	Mdm2 MdmX PPI 66.9 | Mdm2 MdmX conf inactive
COc1ccc(/C=C/C(=O)c2cc(F)ccc2OC(=O)c2ccccc2)cc1OC	Mdm2 MdmX PPI 68 | Mdm2 MdmX conf 58 | FLuc counter 98
COc1cccc(NC(=O)c2nnn(CC(=O)Nc3cc(C)cc(C)c3)c2N)c1	Mdm2 MdmX PPI 74.0 (no result: Beta cell apopt) | Mdm2 MdmX conf inactive
O=C(NCCN1CCC(n2c(=O)[nH]c3ccccc32)CC1)c1cccnc1Cl	none (no result: CSC inhib, Mdm2 MdmX PPI, Beta cell apopt, GRIN3A LBD mod, SKKanGAS inh)
CCOc1cc(/C=C2\CN(C)C/C(=C\c3ccc(O)c(OCC)c3)C2=O)ccc1O	CSC inhib 105, Mdm2 MdmX PPI 100 | Mdm2 MdmX conf 100 | FLuc counter inactive
O=C(CNCc1cccs1)Nc1ccc(OC(F)(F)F)cc1	none
COc1cc(OC)c(C(=O)O/N=C(\N)c2cccc(C)c2)cc1OC	Mdm2 MdmX PPI 79 | Mdm2 MdmX conf 47 | FLuc counter 100
O=[N+]([O-])c1ccc(Sc2nc3ccccc3o2)c([N+](=O)[O-])c1	CSC inhib 105.6, Mdm2 MdmX PPI 98.9 | Mdm2 MdmX conf 75.7 | FLuc counter inactive
Cc1noc(C)c1COc1cccc(C(=O)Nc2ccccc2N2CCOCC2)c1	none
CCOc1ccc(NS(=O)(=O)c2cc(C(=O)N3CCCC3)ccc2Cl)cc1	none
O=C(Nc1ccc(N2CCN(c3ncccc3C(F)(F)F)CC2)nc1)c1cccs1	Mdm2 MdmX PPI 65 | Mdm2 MdmX conf inactive
COc1ccc2[nH]c3c(c2c1)CCNC3C1CC=C(C)CC1 (centres undefined)	Mdm2 MdmX PPI 67 | Mdm2 MdmX conf 61 | FLuc counter 57
CO/N=C/NC(=O)NOCc1ncc(C(F)(F)F)cc1Cl	none
Fc1ccc(F)c(NC(=S)NCCc2ccccc2)c1	none
Cc1cc(C)c2nc(N3CCC(C(=O)NCCCN4CCCCC4)CC3)sc2c1	Mdm2 MdmX PPI 83.9 | Mdm2 MdmX conf 42.9 | FLuc counter 46.4
Cc1cc(=O)oc2cc(NC(=O)COc3cccc(C(F)(F)F)c3)ccc12	Mdm2 MdmX PPI 69 (no result: SKKanGAS inh) | Mdm2 MdmX conf inactive
O=C(O)c1ccc(NC(=O)c2cn(-c3ccccc3)nc2-c2cccc(Cl)c2)cc1	none
CCCCN(CC)CCCNC(=O)c1cc2c(-c3ccc(OC)c(OC)c3)nn(C)c2s1	Mdm2 MdmX PPI 57 | Mdm2 MdmX conf 67 | FLuc counter 82
O=C1c2ccc([N+](=O)[O-])cc2C(=O)N1c1ccc(Cl)cn1	none
Cn1c(NCC(O)c2ccccc2)nc2c1c(=O)n(Cc1ccc(Cl)c(Cl)c1)c(=O)n2C (centres undefined)	Mdm2 MdmX PPI 63, GRIN3A LBD mod 12 | Mdm2 MdmX conf inactive
Cc1ccc(S(=O)(=O)Nc2ccc3c(c2)C(=O)N([C@H](C)CO)C[C@H](C)[C@@H](CN(C)Cc2ccc(-c4ccccc4)cc2)O3)cc1	Mdm2 MdmX PPI 77 (no result: SKKanGAS inh) | Mdm2 MdmX conf inactive
Cc1ccc(C(=O)OCC(=O)NN2C(=O)NC3(CCC(C)CC3)C2=O)cc1 (centres undefined)	none
COc1ccc2nc(C)cc(Sc3nc4ccccc4s3)c2c1	Mdm2 MdmX PPI 77.7 | Mdm2 MdmX conf inactive
CCCOc1ccc(NC(=O)CC2C(=O)N(CC)C(=S)N2CCNC(C)=O)cc1 (centres undefined)	none
CCOc1nc(Nc2ccc([N+](=O)[O-])cc2)nc(NC(C)(C)C)n1	none
COc1ccccc1C(CCNCc1ccccc1)c1ccc(OC(C)C)cc1 (centres undefined)	Mdm2 MdmX PPI 60.7 | Mdm2 MdmX conf inactive
COc1ccc2nc3ccccc3[n+]([O-])c2c1	none (no result: CSC inhib, Mdm2 MdmX PPI, Beta cell apopt, SKKanGAS inh)
CC(C)(C)c1ccc(/C=N/Nc2cccc(C(=O)O)c2)cc1	Mdm2 MdmX PPI 70 | Mdm2 MdmX conf 61 | FLuc counter 116
COc1ccc(/C(N)=N/OC(=O)c2ccc3c(c2)OCO3)cc1OC	Mdm2 MdmX PPI 91.2 (no result: CSC inhib, Beta cell apopt) | Mdm2 MdmX conf inactive
Nc1nonc1-n1nnc(C(=O)N/N=C/c2cccnc2)c1CSC1=NCCS1	none
CCC(=O)N1CCC1(C)C(=O)Nc1cc(OC)ccc1OC (centres undefined)	none (no result: CSC inhib, Mdm2 MdmX PPI, Beta cell apopt, GRIN3A LBD mod, SKKanGAS inh)
COc1ccc(Nc2ncnc3ccc(Br)cc23)cc1OC	Mdm2 MdmX PPI 58 | Mdm2 MdmX conf 64 | FLuc counter inactive
COc1ccc(S(=O)(=O)N2CCOCC2)cc1NC(=O)COc1cccnc1[N+](=O)[O-]	none
Cc1c(NC(=S)Nc2cccc(Cl)c2)c(=O)n(-c2ccccc2)n1C	none
CCN(CC)Cc1c(C(=O)N/N=C(\C)c2ccncc2)nnn1-c1nonc1N	none
COc1ccc(NC(=O)c2ccc(CN(c3cc(Cl)ccc3C)S(=O)(=O)c3ccccc3)cc2)cc1OC	none
Cc1cc(OCC(=O)NC2CCN(Cc3ccccc3)CC2)c2c(C)cc(=O)oc2c1	none
C=CCn1c(SCC(=O)Nc2ccc(F)cc2F)nnc1-c1cnccn1	none
N#Cc1c(SCC(=O)Nc2ccc(C(F)(F)F)cc2)sc2c(O)cc(=O)[nH]c12	none
COc1ccc(C(=O)/C=C/c2ccc(OC(=O)c3cc(OC)c(OC)c(OC)c3)cc2)cc1	Mdm2 MdmX PPI 57 | Mdm2 MdmX conf inactive
CCCCCC[N+](C)(C)CCSSCC[N+](C)(C)CCCCCC	none
Cc1ccn2c(NC3CCCC3)c(-c3ccccn3)nc2c1	Mdm2 MdmX PPI 74.4, SKKanGAS inh 90.6 | Mdm2 MdmX conf 43.2 | FLuc counter 43.4
CCOc1ccc(CNC(=O)Cn2nc(C)n3nc(-c4ccccc4)cc3c2=O)cc1	Mdm2 MdmX PPI 97.3 | Mdm2 MdmX conf inactive
O=c1[nH]c2ccc(Cl)cc2c(-c2ccccc2)c1SC(=S)N1CCOCC1	Mdm2 MdmX PPI 53, SKKanGAS inh 84 | Mdm2 MdmX conf 52 | FLuc counter 45
